For orientation: inhibition means the drop in the measured response relative to a control, in per cent.

The structures appear in SMILES notation. Out of some 220,000 compounds screened, about 2,400 (1.1%) were called active. Many of the other results were omitted from the sample, so actives are more common in it than they were. Values without a mark were called inactive.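 Rule for the calls: active = inhibition above the campaign mean plus 3 SD over all tested compounds (cut at about 24% in these data); inactive = the rest.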

The assay can be described thus: reduced viability of JAK2V617F-dependent Ba/F3 cells, primary screen, JAK2V617F inhibitor project, cell-based, Ba/F3 EpoR-JAK2V617F, luminescence (AID 1446).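 Note: cytokine-independent growth of Ba/F3 cells driven by EpoR plus mutant JAK2; 0% = DMSO-treated cells and 100% = JAK inhibitor I control.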 As to conditions: ATP luminescence, at 5.6 µM, hits give high values.
In the case of `CN(C)CC1Oc2ccccc2OC1(O)c1ccccc1` (stereo not given), the inhibition was 91.1% (active). Under `CN1CCN(/N=C/c2c[nH]c3ccccc23)CC1` stands -2.46%; under `O=c1[nH]c(=O)n(CCc2ccc(F)cc2)c(O)c1/C=N/N1CCCCC1`, -0.8%. Under `COc1cc(OC)cc(C2(C#N)CCN(C)CC2)c1` stands -0.42%; under `CCCCCCCCCCCCn1ccc(=N)cc1`, 98.4% (active); under `Cn1c(O)c(C(=Nc2ccc(F)cc2)c2ccccc2)c(=O)n(C)c1=O`, -3.28%. Under `O=c1[nH]c(CN2CC=C(c3ccccc3)CC2)nc2scc(-c3cccs3)c12` stands -4.83%.

As for `CC1=C2C(=O)C3C(CC=C4CC(OC5OC(O)C(O)C(O)C5CO)CCC43C)C2CCC12OC1CC(C)CNC1C2C` (stereo not given), the inhibition was 0.84%. For `CCCCC(=O)N/N=C/c1c(O)n(CCC2=CCCCC2)c(=O)[nH]c1=O` the value was -0.19%; for `O=C1NC(=O)N(CCc2ccc(F)cc2)C(=O)/C1=C/C=C/c1ccccc1`, 1.28%. For `CC1=CC(=Cc2sc3ccccc3[n+]2C)C=C(C)O1` the value was 101% (active).

With `O=C(O)COc1ccccc1/C=C1\C(=O)NC(=O)N(CCC2=CCCCC2)C1=O`, the inhibition is -1.88%.

Turning to `Cc1ccc(CN2CCCC(C(=O)c3ccc4c(c3)OCO4)C2)cc1C` (stereo not given), the inhibition was -3.5%. For the molecule `CNC(=O)O/N=C(\N)Cc1csc2ccc(Cl)cc12`, the inhibition is 1.27%. On to `CCOP(=O)(OCC)C(NC(=O)NC)C(N)=O` (stereo not given), for which the inhibition is 3.57%.

On to `CCOc1ccc(-c2cc(C)[n+](CCN(CC)CC)c(-c3ccc(OCC)cc3)c2)cc1`, for which the inhibition was 98.2% (active). Turning to `CC1(C)Cc2c(C#N)c(N3CCNCC3)nc(-c3ccco3)c2CS1`, the inhibition was 1.65%. Under `CSc1nc2ccc(C)cc2c(=O)n1-c1cccnc1` stands 3.49%; under `Cc1cccc(NC(=O)OC2CN3CCC2CC3)c1` (stereo not given), 2.6%. Under `O=c1[nH]c(=O)n(CCc2ccccc2)c(O)c1/C=N/N1CCOCC1` stands -2.98%. Under `COc1ccc(-n2c(-c3ccccc3)nc3ccccc3c2=O)cc1` stands 0.29%; under `O=c1[nH]c(=O)n(-c2ccc(F)cc2)c(O)c1C=NCCN1CCCCC1`, 0.16%; under `CCOc1cccc(=NC2CCCCC2)c2c(C)[nH]c(C)c12`, 34% (active).

As for `CCOP(=O)(OCC)C(NC(=O)c1ccc(OC)cc1)C(Cl)(Cl)Cl` (stereo not given), the inhibition is 1.2%.

On to `CC1=C(C(=O)Nc2ccccc2)S(=O)(=O)CCO1`, for which the inhibition was -1.56%.

The values above are taken from PubChem BioAssay AID1446 (The Scripps Research Institute Molecular Screening Center, 2008).
